Results taken from PubChem BioAssay (NCI).
This is part of a sample that, as a whole, favours compounds with a hit. Of some 83,000 tested, about 20% had one in any assay.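 Activity criterion: percent growth below 10, measured after cells in 96-well plates were exposed to a single compound concentration for 48 hours.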 The source made the active and inactive calls.

Legend:
Experiment in all cases: NCI-60 one-dose screen, 48 h (100 = growth as untreated, 0 = no growth, -100 = all killed)
Details in all cases: 10 µM unless noted
[1] = system: NCI-H23 lung
[2] = system: NCI-H226 lung
[3] = system: NCI-H322M lung
[4] = system: HOP-62 NSCLC
[5] = system: NCI-H460 lung
[6] = system: HOP-92 NSCLC
[7] = system: NCI-H522 lung
[8] = system: A549/ATCC NSCLC
[9] = system: 786-0 renal
[10] = system: COLO 205 colon
[11] = system: DU-145 prostate
[12] = system: K-562 leukemia
[13] = system: MALME-3M melanoma
[14] = system: MDA-MB-231 breast
[15] = system: RXF 393 renal
[16] = system: SF-268 CNS
[17] = system: SF-295 CNS
[18] = system: UACC-257 melanoma
[19] = system: M14 melanoma

Measured: growth

Cc1ccc(Nc2nc(N)nc(Nc3ccc4ccccc4c3)n2)cc1
active: [7] 6.88%
inactive: [1] 69.2% | [2] 89.8% | [3] 52.4% | [4] 47% | [5] 14.6% | [6] 21.1% | [8] 30.9% | [9] 46.6% | [10] 18.7% | [11] 58.5% | [12] 20.2% | [13] 83.9% | [14] 47.9% | [15] 27.3% | [16] 46.3% | [17] 53.3% | [18] 54.3% | [19] 44%

CCOC(=O)C12CCCC1=CC(=O)CC2 (centres undefined)
inactive: [1] 107% | [2] 107% | [3] 104% | [4] 101% | [5] 107% | [6] 107% | [7] 105% | [8] 91.6% | [9] 104% | [10] 108% | [11] 116% | [12] 89% | [13] 108% | [14] 111% | [15] 113% | [16] 103% | [17] 115% | [18] 94.4% | [19] 112%

Cc1nn(-c2nc3ccccc3[nH]2)c2c1C(c1ccc3c(c1)OCO3)CC(=O)N2 (centres undefined)
inactive: [2] 32% | [3] 65% | [4] 22.1% | [6] 12.6% | [7] 26.7% | [8] 22.8% | [9] 32.8% | [10] 83.1% | [11] 30.7% | [13] 27.7% | [14] 40.8% | [16] 19.3% | [18] 69.1% | [19] 42.5%
active: [1] 4.34% | [5] -8.19% | [12] -14.8% | [15] 8.03% | [17] -36.3%

O=c1[nH]c(-c2ccccn2)nc2sc3c(c12)CCCCC3
inactive: [1] 56.9% | [2] 68.8% | [3] 48.5% | [4] 37.8% | [5] 18.8% | [6] 68.6% | [7] 20.8% | [8] 31.7% | [9] 60.4% | [10] 28% | [11] 48.8% | [12] 21.4% | [13] 75.3% | [14] 52.4% | [15] 70.4% | [16] 47.6% | [17] 33.1% | [18] 73.4% | [19] 43.3%

CC(C)Oc1nc2c(c(=O)n(C)c(=O)n2C)n1C
inactive: [1] 96% | [2] 97.1% | [3] 94.4% | [4] 92.5% | [5] 105% | [6] 102% | [7] 80.9% | [8] 84.7% | [9] 104% | [10] 102% | [11] 105% | [12] 95% | [13] 107% | [14] 103% | [15] 116% | [16] 100% | [17] 101% | [18] 88% | [19] 107%

CCOC(=O)C(Cc1cc(I)c(O)c(I)c1)NC(=O)c1ccccc1 (centres undefined)
active: [6] -14.2%
inactive: [1] 102% | [2] 93.1% | [3] 101% | [4] 78.8% | [5] 104% | [7] 87.5% | [8] 83.8% | [9] 97.6% | [10] 108% | [11] 109% | [12] 97.1% | [13] 99.5% | [14] 102% | [15] 99.1% | [16] 102% | [17] 101% | [18] 92.7% | [19] 99.3%

CNc1nc(C)c(-c2nc(Nc3cccc(S(N)(=O)=O)c3)ncc2F)s1
active: [1] -18.8% | [2] 7.23% | [3] 3.99% | [4] 3.17% | [5] 4.4% | [7] -11.7% | [8] 3.85% | [9] 2.98% | [10] -66.1% | [12] 4.89% | [13] -31.4% | [14] 3.09% | [15] -50% | [16] -12.7% | [17] 6.78% | [18] -16.4% | [19] -3.19%
inactive: [6] 38.2% | [11] 10.9%

COc1cnc2c(c1)C(=O)c1c-2n(CCCBr)c(=O)c2cc([N+](=O)[O-])ccc12
inactive: [3] 15.5% | [6] 26.5% | [12] 11.7% | [14] 24.3%
active: [1] -5.87% | [2] -1.66% | [4] 3.86% | [5] 2.4% | [7] -18.4% | [8] 2.68% | [9] 5.26% | [10] -26.2% | [11] 7.11% | [13] -2.44% | [15] -10.8% | [16] 9.06% | [17] -11.3% | [18] -32.3% | [19] 3.34%

CC1=C(NCCN2CCCC2)C(=O)c2c(OCc3ccc(F)c(Cl)c3)cccc2C1=O
active: [18] -63.9% | [19] -73.7%
inactive: [1] 69.8% | [2] 90.4% | [3] 64.3% | [4] 68.8% | [5] 57.7% | [6] 57.1% | [7] 76% | [8] 78.3% | [9] 63.6% | [10] 69.5% | [11] 84.3% | [12] 17% | [13] 44.3% | [14] 59.1% | [15] 71.8% | [16] 70.5% | [17] 45.6%

CCOC(=O)/C=C/C(=O)[C@H](CC(C)C)NC(=O)[C@H](Cc1ccccc1)NC(=O)OCc1ccccc1
active: [12] 5.9%
inactive: [1] 91% | [2] 102% | [3] 103% | [4] 108% | [5] 84.9% | [6] 79.7% | [7] 18% | [8] 73.3% | [9] 30% | [10] 67.5% | [11] 68.3% | [13] 103% | [14] 63.5% | [15] 26.8% | [16] 84.8% | [17] 99.7% | [18] 70.7% | [19] 65.6%

CNCCCn1c2c(c3ccc([N+](=O)[O-])cc3c1=O)C(=O)c1cc(OC)cnc1-2
active: [1] -55.4% | [2] -81.5% | [3] -5.51% | [4] -33.4% | [5] -70.4% | [6] -7.43% | [7] -29% | [8] -82% | [9] -78.5% | [10] -13.2% | [11] 0.657% | [12] -28.9% | [13] -69.2% | [14] -51.9% | [15] -90.5% | [16] 0.163% | [17] -13.2% | [18] -23.1% | [19] -13.1%

COc1cc2c(cc1O)CCc1cc(O)cc(OC)c1-2
inactive: [1] 99.3% | [2] 87.4% | [3] 101% | [4] 105% | [5] 93.8% | [6] 103% | [7] 61.5% | [8] 87.6% | [9] 97.1% | [10] 110% | [11] 109% | [12] 99.2% | [13] 96.5% | [14] 83.1% | [15] 103% | [16] 93.8% | [17] 103% | [18] 95.3% | [19] 94.6%

O=C1CC(c2nc3ccccc3s2)CN1C1CCCCC1 (centres undefined)
inactive: [1] 90.4% | [2] 94.6% | [3] 91.2% | [4] 93.2% | [5] 105% | [6] 84.9% | [7] 92.7% | [8] 98.9% | [9] 109% | [10] 101% | [11] 104% | [12] 96.7% | [13] 90.8% | [14] 86.8% | [15] 107% | [16] 99.1% | [17] 92.9% | [18] 98.6% | [19] 99.1%

COc1ccc(-c2c3c(nc4n[nH]c(-c5ccc(Cl)cc5)c24)-c2ccccc2C(=O)C3=O)cc1
active: [1] -53% | [5] -12.9% | [6] 9.32% | [7] -59.7% | [9] 7.58% | [12] 4.49% | [13] -32.4% | [14] -28% | [16] -38.8% | [19] -28.4%
inactive: [2] 42.3% | [3] 84% | [4] 29.1% | [8] 35.9% | [10] 70.6% | [11] 22.4% | [15] 14.1% | [17] 77.4% | [18] 11%

Oc1c(Cl)cc(Cl)cc1CNc1nccnn1
inactive: [1] 102% | [2] 92% | [3] 99.3% | [4] 103% | [5] 109% | [6] 101% | [7] 105% | [8] 102% | [9] 111% | [10] 100% | [11] 101% | [12] 125% | [13] 93.9% | [14] 104% | [15] 108% | [16] 96.6% | [17] 101% | [18] 105% | [19] 91.9%

CNCc1cccc2c1OCCOCCOCCN(C)S(=O)(=O)c1ccc(cc1)-c1cnc(N)c(n1)C(=O)N2
inactive: [1] 52.6% | [2] 45.6% | [3] 25.5% | [4] 79.8% | [5] 10.5% | [6] 127% | [8] 60.5% | [10] 29.8% | [11] 47.4% | [14] 69.1% | [16] 69.4% | [17] 87.6% | [18] 63.4% | [19] 37.3%
active: [7] 9.56% | [9] 9.16% | [12] 1.1% | [13] 9.53% | [15] -54.8%
